According to ChEMBL document CHEMBL4513216, “Probing the Open Global Health Chemical Diversity Library for Multistage-Active Starting Points for Next-Generation Antimalarials” (ACS Infect Dis, 2020):
About 8,600 (12%) of roughly 69,000 compounds showed an effect of 50% or more. The sample holds strong results, similar compounds and a random draw of the others, so the mix is not that of the screen.

system: Plasmodium berghei; experiment: Screen against P. berghei liver stage (PbLuc), transformed with Luciferase, at 10uM; format: functional, HepG2; conditions: tested at 10 uM

Row | Structure (SMILES) | INHIBITION
1 | O=c1nc(CNc2ccccc2)[nH]n1Cc1ccccc1 | -31.6%
2 | CCC(c1nc(C(C)C)nn1-c1ccncc1C)n1cccn1 (centres undefined) | 57.2%
3 | CN(Cc1ccccc1)CC(O)Cn1cnc2cc(F)ccc2c1=O (centres undefined) | -8.7%
4 | Cc1cc(CN(C)C2CCN(c3cccc(-c4cscn4)c3)CC2)on1 | 44.8%
5 | COc1ccc(CNC(=O)CCc2nnc3ccccn3c2=O)cc1 | 25.3%
6 | CCN(CC)S(=O)(=O)N1CCCC(c2cccc(C(=O)O)c2)C1 (centres undefined) | -31.5%
7 | Cc1ccc(C(C)NCc2c(C(C)C)nn(C)c2N2CCOCC2)o1 (centres undefined) | 7.27%
8 | Fc1ccc(C(CNc2ccncn2)N2CCCCC2)cc1 (centres undefined) | 5.03%
9 | CC(C)c1nc(-c2ccnc(N3CCNCC3)n2)no1 | 18.2%
10 | COc1cc(C(=O)NCC2CCCO2)nc2c(C)cc(F)cc12 (centres undefined) | -14.8%
11 | O=C(CN1CC(n2cccn2)C1)NCCCc1ccccc1 | 54.4%
12 | COCC(=O)N1CCN(C(=O)NC(C)C)CC2(CC(=O)N(C)C2)C1 (centres undefined) | 45.2%
13 | CNC(=O)NCC(=O)Nc1ccccc1N1CCc2ccccc21 | 30.5%
14 | NCC1[C@H]2CN(CCc3ccccc3)C[C@@H]12 (some centres undefined) | 33.2%
15 | CC(C)CC(C)NC1CCN(c2cccc(-c3cscn3)c2)CC1 (centres undefined) | 34.1%
16 | CC(C)NC(=O)CNC(=O)C12CCC(=O)N1c1cc(Cl)ccc1S2 (centres undefined) | 73.6%
17 | c1ccc(CCCN2CC[C@H](c3nnc(-c4cccnc4)o3)C2)cc1 | 13.5%
18 | Cc1cc(-c2cnc(N3CCCC(C)C3)nc2C(C)C)on1 (centres undefined) | 26.3%
19 | Cc1cc(CN(CCO)c2ccccc2)on1 | 45.5%
20 | O=C(c1cnc2ccccc2c1)N1CCC2(CCN2c2ncccn2)C1 (centres undefined) | -78.5%
21 | CNC(=O)CCCNCc1c(C)nn(CC(C)C)c1N(C)C | 53.3%
22 | Cc1nnc2n1CCN(Cc1nc(-c3ccoc3)no1)C2 | -16.75%

Row | Structure (SMILES) | INHIBITION
23 | CC1CCCN(Cc2cccc(C(=O)Nc3nccs3)c2)C1 (centres undefined) | -37.8%
24 | CC(CNC(=O)c1ccc(Cl)cc1F)N1CCCC1 (centres undefined) | 51.4%
25 | O=c1ccc(-n2ccnc2)nn1CCNS(=O)(=O)c1ccccc1Cl | 35.1%
26 | COc1ccc(NC(=O)c2cnc(N(C)C3CCCCC3)nc2N)cc1 | 35.7%
27 | CC[C@@H](C)[C@H](NC(=O)Cn1ccc2c(Cl)cccc21)C(=O)O | -19.7%
28 | Cc1noc(NC(=O)c2ccc(F)cc2)n1 | 25.1%
29 | Cc1cnc(CCNC(=O)C2CN(C(=O)Cc3ccc(F)cc3)C2)s1 | -3.15%
30 | O=C(C1=CCCC1)N1C[C@@H]2COC[C@]2(COc2cccnc2)C1 | 33%
31 | CN(C)S(=O)(=O)N1CC[C@]2(C[C@H](OCc3ccncc3)CO2)C1 | 57.1%
32 | COc1cccc(NC(=O)Cn2c(=O)nc(N)c3cc(C)sc32)c1 | -12.5%
33 | O=C(OC1CCC1)c1ncccc1OCC(F)(F)F | 8.08%
34 | COc1cccc(CC(=O)N2CCC(Cc3nnc(SC)n3C)CC2)c1 | 31.3%
35 | FC1(F)CCN(Cc2ccccn2)CC12CCN(c1cccnc1)C2 (centres undefined) | 85.9%
36 | Cn1cc(C2CCCN2C(=O)c2cnc(-c3ccco3)s2)cn1 (centres undefined) | 23.6%
37 | CO[C@H]1CCN(Cc2cnn(C)c2)[C@@H]2CN(Cc3cccnc3)C[C@H]12 | 0%
38 | O=C(Cc1ccccn1)N1CCN(C(=O)CC2CCCC2)CC1 | 3.73%
39 | CC(C)(C)c1ncc(S(C)(=O)=O)c(C2CCCNC2)n1 (centres undefined) | 25.3%
40 | CCNC(=O)c1ccc2ccc(N(CC)CC)n2c1 | 55.6%
41 | COc1cc(N2CC[C@@H](O)[C@@H]2Cc2cccnc2)ncn1 | 85.8%
42 | CC(C(=O)N1CCOCC1)n1cncn1 (centres undefined) | -18.8%
43 | COc1ccc(CN2CCC3(CC2)CCN(c2ncccn2)CC3)cc1 | 67.7%
44 | Cc1cc(CN(C)Cc2ncc(C(C)(C)C)o2)no1 | -30.5%

Row | Structure (SMILES) | INHIBITION
45 | OCC1(NCc2cccc(-n3cccn3)c2)CCOCC1 | 43.4%
46 | CC(C)CCc1nc(CNCC2CCCN2c2cccnn2)cs1 (centres undefined) | 61.3%
47 | Nc1nc(C2CCN(C(=O)c3cnco3)CC2)cs1 | 18.9%
48 | CC(C)Oc1ccc(C(=O)NCc2ccc3c(c2)CCCN3C)cn1 | 29.2%
49 | COc1ccc(NC(=O)N2CCN(c3ncccn3)CC2)cn1 | -7.11%
50 | CNC(=O)[C@@H]1C[C@@H](NC(=O)CCCc2cccs2)CN1C1CCOCC1 | 10.4%
51 | Cc1nc(NCc2ccccn2)c2c(n1)c(C)nn2C | 57.4%
52 | Cc1nc(CN2CCCC(Cn3cncn3)C2)no1 (centres undefined) | 34.7%
53 | O=C(NCCO)c1sc2ncccc2c1C1CNCCO1 (centres undefined) | 9.98%
54 | Cc1ncc(C(=O)N2CCCC2c2c(C)nn(C)c2C)s1 (centres undefined) | 23.2%
55 | COc1cccc(CNCc2c(C(C)C)nn(C)c2N(C)C)c1 | 12.22%
56 | NC(=O)CN1CCCC(c2ccnc(Nc3ncccn3)c2)C1 (centres undefined) | 37.55%
57 | CN(C)c1ccc(CN2CCN(c3ccc(C#N)cc3)C(=O)C2)cn1 | 18.9%
58 | C[C@@H]1CN(C(=O)C2(Cn3cccn3)CC2)CC[C@@]1(O)C1CC1 | 24.205%
59 | CCN(c1ccc(C(=O)NCc2cc[nH]n2)cc1)C(C)C | 82.6%
60 | CN(C)c1nc2c(c(N3CCC(O)CC3)n1)CN(CC(C)(C)C)CC2 | 22.4%
61 | CCc1ccc(CNC[C@H]2C[C@@H](CO)N(C)[C@H]2c2ccccc2F)o1 | -3.96%
62 | Cn1cc(C2CCCN2Cc2csc(-c3ccccc3)n2)cn1 (centres undefined) | -38.2%
63 | CSc1ccc(-c2noc(CN(CC(C)C)CC(C)C)n2)cc1 | 65.8%
64 | CN(Cc1cnn(C)c1)CC1CCCN1c1cccnn1 (centres undefined) | 5.7%
65 | CCS(=O)(=O)CC(C)N(C)C(=O)COc1ccccc1C#N (centres undefined) | -29.7%
66 | COCCC(=O)N1CC2(CCN(c3ccccc3)C2)C1 | 12.1%

Row | Structure (SMILES) | INHIBITION
67 | O=C(CCc1nnc(-c2ccccc2)o1)N1CCCC1c1ccccn1 (centres undefined) | 17.8%
68 | Cc1ccc(F)c(C(=O)N2CCC(Nc3ccc(C)nn3)CC2)c1 | -15.5%
69 | O=C(c1ccco1)N1CCC2(CC1)CCN(c1ncccn1)CC2 | -7.28%
70 | Cc1cccnc1NC(=O)C1CSc2ncc(C)c(=O)n2C1 (centres undefined) | -4.99%
71 | Cc1noc(C)c1S(=O)(=O)N1CCc2nc(C3CCNCC3)ncc2C1 | 34%
72 | CCc1[nH]c2c(CNc3nccc(N)n3)cc(F)cc2c1C | 55.4%
73 | Cc1ncc(C(=O)OCC2CCN(c3ccccc3)C2)s1 (centres undefined) | 58.5%
74 | COc1cc2cc(C(=O)O)n(C)c2c(OC)c1OC | -9.48%
75 | CN1CCN(Cc2ccc(-c3ccc(-c4ccn[nH]4)cc3)nc2)CC1 | 54.9%
76 | Cn1cc(CN(Cc2ccccc2)Cc2ccccn2)cn1 | 1.62%
77 | CS(=O)(=O)N1C[C@H]2CC[C@@H](C1)N(Cc1ccsc1)C2 | 10.2%
78 | N[C@@H]1c2ccccc2C2(CCN(c3ccc(C(F)(F)F)cn3)CC2)[C@H]1O | 78.3%
79 | COc1c(CNCCNC(=O)c2cccs2)c(C)nn1C | -79.3%
80 | FC(F)(F)c1csc(N2CCN(Cc3ccccn3)CC2)n1 | 1.56%
81 | c1ccc(CCN2CCN(C3CCOC4(CCOCC4)C3)CC2)nc1 (centres undefined) | 7.24%
82 | Cc1cnn(C2CN(CC(O)c3ccc(F)cc3)C2)c1 (centres undefined) | -30.1%
83 | Cc1cnc(CNC(=O)[C@@]23CCO[C@@H]2CCN(c2ncccn2)C3)cn1 | 9.51%
84 | COc1ccc(OC)c(C(=O)N(C)Cc2nnc3ccccn23)c1 | -35.7%
85 | CCCOc1c(CNC2CCSC2)cccc1OC (centres undefined) | 4.87%
86 | Cn1ccnc1C(O)c1ccccc1N1CCN(Cc2cccs2)CC1 (centres undefined) | 15.605%
87 | N#CCSCCCN1CCN(C(=O)c2ccc(Cl)cc2)CC1 | 3.47%
88 | CCN(CC)CC(=O)N1CCN(CCCc2ccncc2)CC1 | 66.5%

Row | Structure (SMILES) | INHIBITION
89 | Cc1ccc(C(=O)NS(=O)(=O)c2cc(Br)ccc2C)c(=O)[nH]1 | 25.6%
90 | Cc1c[nH]nc1C1CCCN(C(=O)c2c(C)noc2C)C1 (centres undefined) | 23.4%
91 | CN1CCC(NC(=O)c2cc(Cl)cc(Br)c2O)C1=O (centres undefined) | 24.4%
92 | Cc1nc(N2CCC(C(O)c3nccn3C)CC2)c2nc(C)oc2n1 (centres undefined) | 42.1%
93 | COC(C(=O)N1CCN(Cc2noc(C)n2)CC1)c1ccccc1 (centres undefined) | 53.8%
94 | C=C(C)CNCC1(O)CCCN(Cc2ccc(F)c(F)c2)C1=O (centres undefined) | 41.7%
95 | COCCC(=O)N1CCN(CC2CC2)c2nc(C)ccc2C1 | -7.24%
96 | COc1ccc(-c2nnc(SC(C)C(=O)NC3CCCC3)[nH]2)c(OC)c1 (centres undefined) | 51.7%
97 | O=C(NCC(=O)N1CCCc2ccccc21)c1c(O)cc(F)cc1F | 80.6%
98 | Cc1cc(-c2cnn(CCNC(=O)c3cccnc3)c2C2CC2)on1 | 38.7%
99 | Cn1cc(CN2CCCC(CCc3ccc(F)c(F)c3)C2)cn1 (centres undefined) | 38.6%
100 | CCCc1[nH]n(C)c(=N)c1-c1ccc2c(c1)OCO2 | 27.6%
101 | COCc1nc(CN(CC(N)=O)C(C)C)cs1 | 42%
102 | CC(CNC(=O)c1ccc(Cl)cc1I)N1CCCC1 (centres undefined) | 17.4%
103 | CCOC1COC2(CCN(C(=O)c3cccc(C)n3)CC2)C1 (centres undefined) | 63.3%
104 | c1cc2c(cc1CN1CC[C@H]3CO[C@H](CN4CCCC4)[C@H]3C1)OCO2 | 10.5%
105 | CCN1CCOCC12CCN(C(=O)Cc1cccs1)CC2 | 23.3%
106 | c1ccc(CN2CCc3ncnc(N4CCCC4)c3CC2)nc1 | 46.7%
107 | Cc1nc(C)n(CC2CCCN(Cc3cccc(F)c3F)C2)n1 (centres undefined) | 31.2%
108 | CN(C)C(=O)c1cccc(C[S+]([O-])CC(=O)NC2CCCC2)c1 (centres undefined) | 54.4%
109 | Cn1nccc1-c1ncc2c(c1C(=O)O)CCN(Cc1cccnc1)C2 | 13.7%
